Holding throughout (experiment): DAPPL (digital affinity profiling via proximity ligation, sequencing); 10 mM Tris-HCl pH 7.5, 50 mM NaCl, 1 mM DTT, 4% glycerol, room temperature, 30 min; GST-TFs on glutathione beads, 16-mer random dsDNA library, 0.1% formaldehyde crosslink after washing; high values mean tight binding
In one assay the target is T1, FEV (Homo sapiens, UniProt Q99581 1-238).
T1 sequence: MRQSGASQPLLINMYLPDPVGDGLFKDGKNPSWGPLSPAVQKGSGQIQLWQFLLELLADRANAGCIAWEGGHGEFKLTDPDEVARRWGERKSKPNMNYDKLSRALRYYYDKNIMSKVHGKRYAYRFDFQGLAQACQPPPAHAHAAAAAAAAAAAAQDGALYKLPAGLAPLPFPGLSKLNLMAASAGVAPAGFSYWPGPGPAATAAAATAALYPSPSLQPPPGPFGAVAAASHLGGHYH
Conditions: protein: recombinant; tags: N-terminal GST; dsDNA, one strand shown. A digest of the protocol:
(§1)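 Binding signal is each hexamer's read frequency for a factor divided by its frequency in the tag-only sample. The factors were GST-fused human transcription factors from yeast, captured on glutathione beads, DNA-barcoded and pooled with that sample. Pools were incubated with 200 nmole of a random double-stranded 16-mer DNA library in Tris/NaCl/DTT/glycerol buffer at room temperature for 30 min, then washed, crosslinked with 0.1% formaldehyde, proximity-ligated with BsaI/T4 ligase (1 h, 37 °C), PCR-amplified and sequenced on an Illumina NextSeq500.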

The next assay concerns the target ETV5 (Homo sapiens, UniProt P41161 1-510). Conditions: protein: recombinant; tags: N-terminal GST; dsDNA, one strand shown. Put shortly:
as §1

A further assay has as its target HSF1 (Homo sapiens, UniProt Q00613 1-529). Conditions: protein: recombinant; tags: N-terminal GST; chain copies: 3; dsDNA, one strand shown. A digest of the protocol:
as §1

The next assay has as its target T2, SPIC (Homo sapiens, UniProt Q8N5J4 1-248).
T2 sequence: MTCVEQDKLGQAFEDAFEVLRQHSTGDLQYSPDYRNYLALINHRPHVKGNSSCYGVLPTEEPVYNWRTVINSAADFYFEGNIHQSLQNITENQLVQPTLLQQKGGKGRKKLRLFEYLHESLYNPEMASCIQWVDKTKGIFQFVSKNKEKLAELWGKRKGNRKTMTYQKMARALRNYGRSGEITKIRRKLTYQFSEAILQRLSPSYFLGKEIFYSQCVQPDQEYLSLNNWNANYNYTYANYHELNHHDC
Conditions: protein: recombinant; tags: N-terminal GST; dsDNA, one strand shown. Put shortly:
as §1

In a further assay the target is ELF4 (Homo sapiens, UniProt Q99607 1-663). Conditions: protein: recombinant; tags: N-terminal GST; dsDNA, one strand shown. A digest of the protocol: as §1
For the next assay, the target named is T3, ELK4 (Homo sapiens, UniProt P28324-2 1-405).
T3 sequence: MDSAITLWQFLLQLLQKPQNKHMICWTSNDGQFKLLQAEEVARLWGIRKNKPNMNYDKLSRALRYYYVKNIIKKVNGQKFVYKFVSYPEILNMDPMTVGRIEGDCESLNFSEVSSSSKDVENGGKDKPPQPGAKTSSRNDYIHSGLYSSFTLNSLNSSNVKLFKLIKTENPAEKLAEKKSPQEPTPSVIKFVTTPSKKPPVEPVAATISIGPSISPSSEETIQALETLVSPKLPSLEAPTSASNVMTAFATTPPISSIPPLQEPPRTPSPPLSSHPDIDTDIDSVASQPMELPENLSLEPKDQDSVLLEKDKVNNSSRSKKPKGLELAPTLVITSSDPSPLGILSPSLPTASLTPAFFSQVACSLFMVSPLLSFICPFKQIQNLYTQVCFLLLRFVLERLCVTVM
Conditions: protein: recombinant; tags: N-terminal GST; dsDNA, one strand shown. A digest of the protocol:
as §1

In another assay the target is T4, ETV2 (Homo sapiens, UniProt O00321 1-342).
T4 sequence: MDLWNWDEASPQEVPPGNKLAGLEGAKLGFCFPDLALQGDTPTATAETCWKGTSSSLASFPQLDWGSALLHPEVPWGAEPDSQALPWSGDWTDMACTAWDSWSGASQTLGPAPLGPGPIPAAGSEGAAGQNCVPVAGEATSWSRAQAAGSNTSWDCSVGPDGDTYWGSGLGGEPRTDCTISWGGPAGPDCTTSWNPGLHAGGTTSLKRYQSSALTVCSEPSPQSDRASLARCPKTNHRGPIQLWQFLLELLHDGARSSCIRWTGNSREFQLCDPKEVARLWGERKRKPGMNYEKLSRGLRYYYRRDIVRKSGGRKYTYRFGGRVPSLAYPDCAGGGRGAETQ
Conditions: protein: recombinant; tags: N-terminal GST; dsDNA, one strand shown. A digest of the protocol:
as §1

A further assay has as its target T5, ELF3 (Homo sapiens, UniProt P78545 1-371).
T5 sequence: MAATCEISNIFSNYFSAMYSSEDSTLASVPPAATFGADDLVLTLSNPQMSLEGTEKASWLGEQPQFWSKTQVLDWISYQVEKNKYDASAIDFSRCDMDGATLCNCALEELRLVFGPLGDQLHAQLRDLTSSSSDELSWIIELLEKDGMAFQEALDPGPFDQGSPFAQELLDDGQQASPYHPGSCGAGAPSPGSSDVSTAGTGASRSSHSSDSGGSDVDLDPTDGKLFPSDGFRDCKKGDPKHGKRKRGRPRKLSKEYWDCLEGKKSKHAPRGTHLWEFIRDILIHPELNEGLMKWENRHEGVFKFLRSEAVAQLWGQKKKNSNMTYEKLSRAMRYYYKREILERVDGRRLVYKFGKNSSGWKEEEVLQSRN
Conditions: protein: recombinant; tags: N-terminal GST; dsDNA, one strand shown. A digest of the protocol:
as §1

The next assay has as its target CRX (Homo sapiens, UniProt O43186 1-299). Conditions: protein: recombinant; tags: N-terminal GST; dsDNA, one strand shown. Put shortly: as §1
In the next assay the target is ETV1 (Homo sapiens, UniProt P50549 1-477). Conditions: protein: recombinant; tags: N-terminal GST; dsDNA, one strand shown. Put shortly: as §1
Another assay concerns the target T6, ERF (Homo sapiens, UniProt P50548 1-548).
T6 sequence: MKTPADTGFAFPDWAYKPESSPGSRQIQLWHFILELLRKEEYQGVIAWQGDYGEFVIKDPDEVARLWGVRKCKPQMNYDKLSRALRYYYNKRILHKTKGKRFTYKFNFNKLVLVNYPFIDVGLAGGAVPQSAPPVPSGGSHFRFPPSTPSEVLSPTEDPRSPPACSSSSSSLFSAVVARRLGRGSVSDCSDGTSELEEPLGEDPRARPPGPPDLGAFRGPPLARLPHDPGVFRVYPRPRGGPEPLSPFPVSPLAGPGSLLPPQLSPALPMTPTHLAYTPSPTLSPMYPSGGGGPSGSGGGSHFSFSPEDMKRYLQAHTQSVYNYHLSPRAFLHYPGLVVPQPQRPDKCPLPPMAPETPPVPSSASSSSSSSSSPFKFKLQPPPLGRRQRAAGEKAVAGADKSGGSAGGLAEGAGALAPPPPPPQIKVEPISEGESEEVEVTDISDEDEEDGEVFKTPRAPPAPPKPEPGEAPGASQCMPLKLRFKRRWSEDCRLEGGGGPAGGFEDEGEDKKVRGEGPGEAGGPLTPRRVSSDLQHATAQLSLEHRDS
Conditions: protein: recombinant; tags: N-terminal GST; dsDNA, one strand shown. A digest of the protocol: as §1

In a further assay the target is T7, ETV3L (Homo sapiens, UniProt Q6ZN32 1-361).
T7 sequence: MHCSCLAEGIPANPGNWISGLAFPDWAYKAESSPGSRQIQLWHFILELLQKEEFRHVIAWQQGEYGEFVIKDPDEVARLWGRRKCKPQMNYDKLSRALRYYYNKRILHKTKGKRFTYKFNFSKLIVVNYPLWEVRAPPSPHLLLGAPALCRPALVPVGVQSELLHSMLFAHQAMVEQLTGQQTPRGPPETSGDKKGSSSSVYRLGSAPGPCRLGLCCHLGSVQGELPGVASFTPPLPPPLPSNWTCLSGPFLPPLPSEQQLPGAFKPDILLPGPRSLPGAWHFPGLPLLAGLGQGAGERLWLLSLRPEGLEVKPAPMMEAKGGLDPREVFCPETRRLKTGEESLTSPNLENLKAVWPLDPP
Conditions: protein: recombinant; tags: N-terminal GST; dsDNA, one strand shown. Put shortly: as §1

Another assay deals with T8, ETS2 (Homo sapiens, UniProt P15036 1-469).
T8 sequence: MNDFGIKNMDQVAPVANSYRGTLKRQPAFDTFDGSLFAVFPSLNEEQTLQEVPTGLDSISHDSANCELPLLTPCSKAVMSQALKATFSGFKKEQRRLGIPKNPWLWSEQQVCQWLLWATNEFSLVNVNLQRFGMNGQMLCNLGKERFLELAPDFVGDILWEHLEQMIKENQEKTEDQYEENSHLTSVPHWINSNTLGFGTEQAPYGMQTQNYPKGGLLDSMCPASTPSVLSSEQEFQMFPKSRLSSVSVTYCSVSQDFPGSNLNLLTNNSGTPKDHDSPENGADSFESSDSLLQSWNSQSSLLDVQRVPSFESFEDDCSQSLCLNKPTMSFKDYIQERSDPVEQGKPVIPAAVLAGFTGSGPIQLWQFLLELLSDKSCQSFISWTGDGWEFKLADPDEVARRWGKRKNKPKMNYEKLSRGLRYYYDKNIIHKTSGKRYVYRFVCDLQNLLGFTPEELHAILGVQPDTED
Conditions: protein: recombinant; tags: N-terminal GST; dsDNA, one strand shown. A digest of the protocol:
as §1

For a further assay, the target named is T9, SPDEF (Homo sapiens, UniProt O95238 1-335).
T9 sequence: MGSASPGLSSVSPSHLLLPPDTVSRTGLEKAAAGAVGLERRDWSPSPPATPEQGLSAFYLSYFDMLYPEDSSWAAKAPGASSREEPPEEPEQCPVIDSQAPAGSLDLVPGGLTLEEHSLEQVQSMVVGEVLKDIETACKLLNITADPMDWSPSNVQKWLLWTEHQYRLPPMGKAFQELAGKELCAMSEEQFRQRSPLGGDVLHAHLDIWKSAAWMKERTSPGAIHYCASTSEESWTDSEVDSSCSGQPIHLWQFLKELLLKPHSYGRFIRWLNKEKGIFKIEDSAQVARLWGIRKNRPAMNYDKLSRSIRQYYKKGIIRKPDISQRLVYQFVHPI
Conditions: protein: recombinant; tags: N-terminal GST; dsDNA, one strand shown. A digest of the protocol: as §1

The target of a further assay is T10, ETV7 (Homo sapiens, UniProt Q9Y603 1-341).
T10 sequence: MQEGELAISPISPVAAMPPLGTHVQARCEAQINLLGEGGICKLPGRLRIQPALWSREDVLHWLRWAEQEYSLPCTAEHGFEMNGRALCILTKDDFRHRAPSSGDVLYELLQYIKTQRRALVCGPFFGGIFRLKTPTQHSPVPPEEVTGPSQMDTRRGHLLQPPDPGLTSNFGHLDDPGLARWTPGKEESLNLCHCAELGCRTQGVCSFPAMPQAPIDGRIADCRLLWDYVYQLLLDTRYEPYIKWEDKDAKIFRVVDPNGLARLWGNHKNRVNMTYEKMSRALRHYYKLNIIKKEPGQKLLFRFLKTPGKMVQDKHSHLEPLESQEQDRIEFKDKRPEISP
Conditions: protein: recombinant; tags: N-terminal GST; dsDNA, one strand shown. A digest of the protocol: as §1

The next assay has as its target T11, ELF5 (Homo sapiens, UniProt Q9UKW6-2 1-255).
T11 sequence: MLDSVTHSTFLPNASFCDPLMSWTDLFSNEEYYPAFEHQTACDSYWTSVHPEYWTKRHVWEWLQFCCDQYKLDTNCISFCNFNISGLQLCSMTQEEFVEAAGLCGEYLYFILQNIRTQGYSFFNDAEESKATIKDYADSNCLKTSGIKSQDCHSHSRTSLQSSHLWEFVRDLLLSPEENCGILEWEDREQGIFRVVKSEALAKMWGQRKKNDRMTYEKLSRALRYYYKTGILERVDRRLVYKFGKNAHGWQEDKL
Conditions: protein: recombinant; tags: N-terminal GST; dsDNA, one strand shown. Put shortly: as §1

A further assay concerns the target T12, ETV3 (Homo sapiens, UniProt P41162-2 1-143).
T12 sequence: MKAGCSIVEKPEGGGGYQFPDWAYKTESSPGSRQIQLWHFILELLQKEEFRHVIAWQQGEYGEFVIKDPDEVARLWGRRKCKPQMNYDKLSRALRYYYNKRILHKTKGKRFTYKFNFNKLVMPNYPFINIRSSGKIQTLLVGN
Conditions: protein: recombinant; tags: N-terminal GST; dsDNA, one strand shown. Put shortly:
as §1

In the next assay the target is ETV6 (Homo sapiens, UniProt P41212 1-452). Conditions: protein: recombinant; tags: N-terminal GST; dsDNA, one strand shown. Put shortly: as §1
Chain of ETV6 (P41212 whole entry): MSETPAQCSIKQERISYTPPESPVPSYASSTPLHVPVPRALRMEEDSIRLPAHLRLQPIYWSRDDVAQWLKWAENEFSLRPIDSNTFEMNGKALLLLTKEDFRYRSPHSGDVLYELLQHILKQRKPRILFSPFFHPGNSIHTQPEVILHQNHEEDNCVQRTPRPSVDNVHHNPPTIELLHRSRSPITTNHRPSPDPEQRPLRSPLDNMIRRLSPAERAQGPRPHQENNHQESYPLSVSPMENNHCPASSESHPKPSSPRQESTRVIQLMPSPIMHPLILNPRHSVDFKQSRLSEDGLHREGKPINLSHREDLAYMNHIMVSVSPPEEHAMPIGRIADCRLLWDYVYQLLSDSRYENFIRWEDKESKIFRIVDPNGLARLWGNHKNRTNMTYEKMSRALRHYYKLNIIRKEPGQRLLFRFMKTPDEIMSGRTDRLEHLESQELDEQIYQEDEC

Chain of ETV1 (P50549 whole entry): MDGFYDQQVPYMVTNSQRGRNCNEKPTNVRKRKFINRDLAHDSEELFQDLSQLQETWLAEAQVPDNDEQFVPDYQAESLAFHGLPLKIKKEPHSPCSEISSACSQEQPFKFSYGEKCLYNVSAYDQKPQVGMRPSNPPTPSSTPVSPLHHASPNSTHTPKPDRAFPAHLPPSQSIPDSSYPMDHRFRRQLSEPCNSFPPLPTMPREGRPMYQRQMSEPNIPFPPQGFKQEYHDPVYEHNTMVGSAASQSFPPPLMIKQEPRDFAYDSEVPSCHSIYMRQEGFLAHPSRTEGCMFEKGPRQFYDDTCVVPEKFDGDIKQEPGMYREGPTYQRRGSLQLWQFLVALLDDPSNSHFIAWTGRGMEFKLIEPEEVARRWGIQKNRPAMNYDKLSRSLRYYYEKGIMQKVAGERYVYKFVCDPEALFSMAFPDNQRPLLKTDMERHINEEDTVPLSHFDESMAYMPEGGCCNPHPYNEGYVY
Chain of ELF4 (Q99607 whole entry): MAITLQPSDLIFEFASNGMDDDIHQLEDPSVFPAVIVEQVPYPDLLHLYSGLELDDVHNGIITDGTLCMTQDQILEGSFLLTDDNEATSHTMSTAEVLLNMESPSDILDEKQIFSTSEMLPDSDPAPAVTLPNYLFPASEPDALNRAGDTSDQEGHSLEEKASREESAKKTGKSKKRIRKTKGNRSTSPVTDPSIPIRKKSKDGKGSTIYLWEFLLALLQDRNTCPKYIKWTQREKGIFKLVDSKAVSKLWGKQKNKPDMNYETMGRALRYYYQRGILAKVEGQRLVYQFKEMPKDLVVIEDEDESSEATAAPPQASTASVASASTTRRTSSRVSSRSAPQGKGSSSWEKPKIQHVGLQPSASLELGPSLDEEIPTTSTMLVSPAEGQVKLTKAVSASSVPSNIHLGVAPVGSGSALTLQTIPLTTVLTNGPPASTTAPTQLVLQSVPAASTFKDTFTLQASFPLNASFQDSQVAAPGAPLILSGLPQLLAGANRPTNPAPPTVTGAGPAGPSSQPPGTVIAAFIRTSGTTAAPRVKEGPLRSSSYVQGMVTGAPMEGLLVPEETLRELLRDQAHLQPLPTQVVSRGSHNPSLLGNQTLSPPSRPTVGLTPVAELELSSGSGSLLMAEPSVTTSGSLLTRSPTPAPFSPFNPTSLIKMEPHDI
Chain of HSF1 (Q00613 whole entry): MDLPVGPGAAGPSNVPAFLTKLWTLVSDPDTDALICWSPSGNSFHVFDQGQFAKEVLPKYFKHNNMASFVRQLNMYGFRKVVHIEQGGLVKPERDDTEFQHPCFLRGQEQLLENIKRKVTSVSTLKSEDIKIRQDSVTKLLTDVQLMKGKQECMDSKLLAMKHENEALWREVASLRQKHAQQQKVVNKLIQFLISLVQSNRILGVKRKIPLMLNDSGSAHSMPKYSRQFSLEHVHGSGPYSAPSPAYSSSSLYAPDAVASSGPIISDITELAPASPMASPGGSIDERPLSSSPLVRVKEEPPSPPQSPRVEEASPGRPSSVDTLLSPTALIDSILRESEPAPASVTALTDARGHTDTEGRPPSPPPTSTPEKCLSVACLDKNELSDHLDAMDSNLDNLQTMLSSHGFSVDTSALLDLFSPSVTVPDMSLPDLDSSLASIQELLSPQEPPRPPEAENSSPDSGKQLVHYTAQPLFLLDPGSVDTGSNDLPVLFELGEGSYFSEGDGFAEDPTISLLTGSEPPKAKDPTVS
Chain of ETV5 (P41161 whole entry): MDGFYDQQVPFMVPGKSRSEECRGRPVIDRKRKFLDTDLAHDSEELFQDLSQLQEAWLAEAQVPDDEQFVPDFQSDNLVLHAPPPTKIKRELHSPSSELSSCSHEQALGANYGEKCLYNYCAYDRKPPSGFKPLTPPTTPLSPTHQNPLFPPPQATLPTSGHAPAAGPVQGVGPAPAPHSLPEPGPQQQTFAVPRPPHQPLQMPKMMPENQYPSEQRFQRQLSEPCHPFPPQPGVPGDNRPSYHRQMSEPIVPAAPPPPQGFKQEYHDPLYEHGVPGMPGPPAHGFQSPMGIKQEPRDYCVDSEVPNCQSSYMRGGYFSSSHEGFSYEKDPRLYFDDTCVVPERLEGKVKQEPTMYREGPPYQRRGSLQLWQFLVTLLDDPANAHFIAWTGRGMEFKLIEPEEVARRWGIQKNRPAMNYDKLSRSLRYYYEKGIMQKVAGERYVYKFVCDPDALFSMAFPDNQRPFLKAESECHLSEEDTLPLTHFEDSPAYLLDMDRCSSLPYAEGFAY
Chain of CRX (O43186 whole entry): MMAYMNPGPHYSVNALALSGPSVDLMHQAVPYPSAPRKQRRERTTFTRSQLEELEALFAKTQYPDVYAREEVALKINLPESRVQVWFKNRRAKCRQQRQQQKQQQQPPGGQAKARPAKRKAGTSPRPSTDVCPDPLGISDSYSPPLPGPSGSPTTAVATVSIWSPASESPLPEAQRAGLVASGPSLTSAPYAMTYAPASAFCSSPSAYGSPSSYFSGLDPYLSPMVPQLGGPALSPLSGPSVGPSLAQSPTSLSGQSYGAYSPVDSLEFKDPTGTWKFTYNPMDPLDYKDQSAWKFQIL

Consider TTCGCC, for which the binding signal was 1.19 fold enrichment (6-mer frequency, TF over GST control) with FEV; 1.13 fold enrichment (6-mer frequency, TF over GST control) with ETV5; 1.14 fold enrichment (6-mer frequency, TF over GST control) with HSF1; 1.32 fold enrichment (6-mer frequency, TF over GST control) with SPIC; 1.05 fold enrichment (6-mer frequency, TF over GST control) with ELF4; 1.08 fold enrichment (6-mer frequency, TF over GST control) with ELK4. Moreover, the binding signal was 1.1 fold enrichment (6-mer frequency, TF over GST control) with ETV2; 1.08 fold enrichment (6-mer frequency, TF over GST control) in the assay with ELF3; 1 fold enrichment (6-mer frequency, TF over GST control) with CRX; 1.13 fold enrichment (6-mer frequency, TF over GST control) with ETV1; 1.14 fold enrichment (6-mer frequency, TF over GST control) with ERF; 1.27 fold enrichment (6-mer frequency, TF over GST control) with ETV3L. Moreover, the binding signal was 1.12 fold enrichment (6-mer frequency, TF over GST control) with ETS2; 1.1 fold enrichment (6-mer frequency, TF over GST control) in the assay with SPDEF; 1.18 fold enrichment (6-mer frequency, TF over GST control) with ETV7; 1.04 fold enrichment (6-mer frequency, TF over GST control) with ELF5; 1.08 fold enrichment (6-mer frequency, TF over GST control) with ETV3; 1.16 fold enrichment (6-mer frequency, TF over GST control) with ETV6.
